# In PubChem BioAssay (NCATS):
# Results filed as inconclusive are left out. Where a call stands in place of a potency, no number is given. Active and inactive are the calls of the source. Unless noted, calls follow the shape of the dose curve; as a rule, active = well fitted curve in the direction sought with a large enough effect; inconclusive = small, poorly fitted or top-dose-only effect, or another doubt; inactive = no such curve, though single readings can be large; an effect the other way counts as inactive or inconclusive.
# Tests used:
# [1] = Primary qHTS for small molecule stabilizers of the endoplasmic reticulum resident proteome: Secreted ER Calcium Modulated Protein (SERCaMP) assay (AID 1508630); details: SH-SY5Y GLuc-SERCaMP (Gaussia luciferase released on ER calcium loss) secretion, thapsigargin, luminescence; series mostly up to 38.4 µM
# Procedure, shortened: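 The SH-SY5Y reporter protocol was run at 3 concentrations up to 38.3 uM (primary) or 11 concentrations (follow-up): 16 h compound, 100 nM thapsigargin for 4 h, then extracellular luciferase luminescence.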
# [2] = Primary qHTS for inhibitors of nuclear receptor binding SET domain protein 2 (NSD2) in an isogenic RCH-ACV NSD2 p.E1099K mutant (9B) (AID 1645876); details: RCH-ACV NSD2 E1099K (9B) viability, CellTiter-Glo, 72 h; series mostly up to 44.9 µM; also: nearly all actives have a fitted effect of over 70% in size; also: potency is read from the fitted curve at half-maximal effect
# [3] = target: Cytochrome P450 2C9 (Homo sapiens) (UniProt P11712); assay: Cytochrome P450 family 2 subfamily C member 9 (CYP2C9) small molecule antagonists: luciferase biochemical (cell-free) qHTS assay (AID 1645842; active = well fitted curve in the direction sought with a large enough effect in the repeat runs; an effect the other way counts as inactive or inconclusive; also: potency is read from the fitted curve at half-maximal effect; nearly all actives have a fitted effect of over 55% in size); details: P450-Glo CYP2C9 enzyme assay, luciferin luminescence; series mostly up to 57.4 µM
# Cytochrome P450 2C9 (Homo sapiens), sequence (P11712 whole entry, looked up): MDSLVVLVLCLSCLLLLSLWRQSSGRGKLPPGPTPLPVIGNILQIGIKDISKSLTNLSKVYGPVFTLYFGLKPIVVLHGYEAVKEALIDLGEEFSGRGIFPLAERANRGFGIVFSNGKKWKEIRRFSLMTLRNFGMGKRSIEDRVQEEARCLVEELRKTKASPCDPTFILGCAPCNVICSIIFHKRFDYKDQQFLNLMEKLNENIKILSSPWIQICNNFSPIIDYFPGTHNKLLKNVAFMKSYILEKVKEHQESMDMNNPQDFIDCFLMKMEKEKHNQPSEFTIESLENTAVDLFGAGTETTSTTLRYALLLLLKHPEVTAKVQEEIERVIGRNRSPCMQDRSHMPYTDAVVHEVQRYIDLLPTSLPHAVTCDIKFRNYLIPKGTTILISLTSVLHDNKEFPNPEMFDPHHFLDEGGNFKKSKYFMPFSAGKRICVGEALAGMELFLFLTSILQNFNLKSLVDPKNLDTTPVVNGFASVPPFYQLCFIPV
# Procedure, shortened: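 P450-Glo CYP2C9 system: proluciferin substrate with enzyme in mix containing 0.4% BSA, 10 min at room temperature, then NADPH regeneration solution added and incubated 1 h at 37C. Detection reagent stopped reaction; luminescence read after 20 min as RLU.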
# [4] = Primary qHTS for inhibitors of nuclear receptor binding SET domain protein 2 (NSD2) in an RCH-ACV wild type WT cells (2C) (AID 1645877); details: RCH-ACV (leukaemia line) NSD2 WT (2C) viability, CellTiter-Glo, 72 h; series mostly up to 44.9 µM; also: nearly all actives have a fitted effect of over 70% in size; also: potency is read from the fitted curve at half-maximal effect
Structure (SMILES),Potency [1],Potency [2],Potency [3],Potency [4]
N[C@@H](CC(=O)N1CCn2c(nnc2C(F)(F)F)C1)Cc1cc(F)c(F)cc1F,inactive,inactive,,
NC1(C(=O)N[C@@H](CCO)c2ccc(Cl)cc2)CCN(c2ncnc3[nH]ccc23)CC1,inactive,0.817 µM (active),,
O=C1CN2Cc3c(ccc(Cl)c3Cl)N=C2N1,inactive,inactive,,
CNC(=O)c1cc(Oc2ccc(NC(=O)Nc3ccc(Cl)c(C(F)(F)F)c3)c(F)c2)ccn1,inactive,14.5 µM (active),9.52 µM (active),18.3 µM (active)
N#CC(c1ccc(Cl)cc1)c1c(Cl)cc(-n2ncc(=O)[nH]c2=O)cc1Cl (stereo unspecified),inactive,,19 µM (active),inactive
COc1cc2c(cc1OC)CC(=O)N(CCCN(C)C[C@H]1Cc3cc(OC)c(OC)cc31)CC2,inactive,inactive,,inactive
